Reference: PubChem BioAssay
A number with no mark means an inactive call. How the calls were made is not given here.

target: Pantothenate synthetase (Mycobacterium tuberculosis (strain ATCC 25618 / H37Rv)) (UniProt P9WIL5); assay: Recombinant Mtb pantothenate synthetase (PanC) inhibitors, coupled enzyme, confirmatory (AID 375); conditions: coupled enzyme assay; at 10 µM, active compounds read high;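 further: 0% = full reaction with vehicle and 100% = no enzyme background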
Sequence (P9WIL5 whole entry, looked up): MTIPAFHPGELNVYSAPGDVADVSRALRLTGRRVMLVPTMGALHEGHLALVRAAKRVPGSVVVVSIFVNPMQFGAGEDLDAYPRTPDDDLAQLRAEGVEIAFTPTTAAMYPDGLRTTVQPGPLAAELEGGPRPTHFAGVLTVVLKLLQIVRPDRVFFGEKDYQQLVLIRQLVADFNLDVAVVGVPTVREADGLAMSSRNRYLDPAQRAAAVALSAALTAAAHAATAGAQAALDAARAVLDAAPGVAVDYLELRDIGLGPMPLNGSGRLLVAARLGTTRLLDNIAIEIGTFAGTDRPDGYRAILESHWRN

Row | SMILES | inhibition [%]
1 | Cc1nc(CNS(=O)(=O)c2cccc(F)c2)cs1 | 0
2 | CCCCn1nnnc1SCC(=O)N1CCN(C(=O)c2ccco2)CC1 | 0
3 | COc1cc2[nH]c3c(=O)n(CCN(C(C)C)C(C)C)cnc3c2cc1OC | 10
4 | Cc1ccccc1Cn1nc(C)c(NC(=O)c2noc3c2CCCC3)c1C | 5
5 | Cc1cc(=O)oc2c1ccc1oc(/C(=N/O)c3ccccc3)c(C)c12 | 0
6 | CCOC(=O)c1cccc(NC(=O)CSc2nnc(-c3cccnc3)n2C)c1 | 7
7 | C=C(C)Cn1c(CCCNC(=O)C(C)(C)C)nc2ccccc21 | 0
8 | CCCn1c(SCC(=O)NCCc2ccccc2)nnc1-c1ccccn1 | 6
9 | Cc1cc(C)nc(SCCS(=O)Cc2ccc(Cl)cc2)n1 (stereo not drawn) | 0
10 | CN1CCN(C2=C(Cl)C(=O)N(c3cccc(Cl)c3)C2=O)CC1 | 3
11 | COc1ccccc1OCc1ccc(C(=O)Nc2ccncc2)o1 | 2
12 | CCCC(=O)Nc1cc(C)c(NC(=O)c2ccccn2)cn1 | 0
13 | COc1ccc(C(=O)N2CCN(C(=O)c3ccco3)CC2)cc1OC | 4
14 | CCOC(=O)c1c(-c2cccs2)csc1NC(=O)CCCC(=O)O | 0
15 | C=CCSc1nnc(-c2ccc(Cl)cc2Cl)o1 | 5
16 | CCCN(CCC)CCCNS(=O)(=O)c1ccc2c(c1)oc(=O)n2C | 0
17 | Cc1cc(C)cc(NC(=O)CSc2nnc(Cc3cccn3C)n2-c2ccc(F)cc2)c1 | 6
18 | CC1CCCCC1NC(=O)c1ccc(N2CCCC2=O)cc1 (stereo not drawn) | 0
19 | O=C(CCCn1ncn2c(cc3occc32)c1=O)N1CCc2ccccc2C1 | 6
20 | Cc1cc(N2CCOCC2)nc2ccc(NC(=O)C3CCC(C)CC3)cc12 (stereo not drawn) | 0
21 | Cc1cc(C(=O)COc2cccc3cccnc23)c(C)n1C | 0
22 | COc1ccccc1NC(=O)N1CCN(c2ccccc2F)CC1 | 0
23 | O=C(O)CCCC(=O)NCCc1ccncc1 | 0
